Screening data (PubChem BioAssay)
Pf growth 48h: P. falciparum growth inhibition at 48 hours (one generation); Potency, µM (highest dose often 28.7 µM), usual class: inhibitors; actives 5.9% (n = 310,000); P. falciparum luciferase growth in erythrocytes, 48 h
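Luminescence readout; reporter = integrated firefly luciferase in P. falciparum. RBC culture at 2% hematocrit, 0.1% parasitemia final, 37 C/5% CO2; decreased signal taken as growth inhibition.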
HCV inh: inhibitors of hepatitis C virus infection | Huh7.5.1 HCVcc-Cre infection, luciferase reporter, 44 h | Potency, µM (series often up to 41.8 µM), actives largely listed as inhibitors | actives 3.4% (n = 340,000)
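Antiviral activity was scored by luciferase reporter output from cells infected with HCVcc-Cre (~0.5 moi) in presence of compound, 44 h infection period, cells seeded 1,000/well 4 h prior.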
HCMV antiviral: human cytomegalovirus inhibition | HFF cells, HCMV-luciferase reporter, 72 h; hits give low values | activity change, negative = inhibition, % at 57.5 µM | actives 4.5% (n = 410,000); in the data active means activity change below about -60%; inconclusive means no clear call, values can overlap the other calls; inactive means above about -39%
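After 16 h attachment at 37C, HFF cells received test compound and HCMV-luciferase (1 PFU/cell); reporter luminescence read 72 h later, data normalized against buffer-only and known inhibitor Salinomycin.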
Pf growth 96h: P. falciparum growth inhibition at 96 hours; P. falciparum luciferase reporter growth, 96 h; Potency, µM (highest dose often 28.7 µM), most hits filed as inhibitors; actives 6.9% (n = 320,000); AID 504834
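Erythrocytes infected with luciferase-expressing P. falciparum were dispensed at 2% hematocrit and 0.05% parasitemia (final), then incubated with compounds 96 hours at 37 C in 5% CO2. Luminescence after detection reagent addition reported growth.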
Lassa entry inh: blocks Lassa virus binding to or entry into cells | actives 1.2% (n = 300,000) | AID 540256 | Lassa virus pseudotype entry inhibition, cell reporter | Potency, µM (series often up to 37.9 µM), actives largely listed as inhibitors; calls by dose curve; tested in HEK293 cells; further: nearly all actives have a fitted effect of over 50% in size
MARV entry inh: inhibitors of Marburg virus binding or cell entry. Potency, µM (highest dose often 37.8 µM), actives largely listed as inhibitors. actives 1.8% (n = 300,000). Marburg virus pseudotyped entry inhibition, cell reporter. AID 540276; calls by dose curve; tested in HEK293 cells
A number is an active result; 0 = inactive; ? = inconclusive; - = not tested or not shown; ! = not active in a repeat. This is a sample that favours compounds with a hit; in the whole collection about 14% have one here. Unless noted, the call rests on the fitted dose curve; in most records, active means well fitted inhibition curve with a large enough effect; inconclusive means small, poorly fitted or top-dose-only effect, or another doubt; inactive means no such curve, though single readings can be large or run the other way.

SMILES	Pf growth 48h	HCV inh	HCMV antiviral	Pf growth 96h	Lassa entry inh	MARV entry inh
Cc1ccc(S(=O)(=O)Nc2cccc(-c3cn4ccsc4n3)c2)cc1	0	?	?	0	4.47µM	?
Cc1c(NC(C)c2ccccc2O)c(=O)n(-c2ccccc2)n1C (configuration not stated)	-	0	0	?	0	0
CCc1nnc(NC(=O)CN2CCN(Cc3ccc(C)cc3)CC2)s1	0	0	0	9.28µM	-	-
Cc1ccc(S(=O)(=O)N2CCCc3cc(NC(=O)c4ccccc4Cl)ccc32)cc1	-	-	0	-	0	-
CCn1c(SCc2cccc(Br)c2)nnc1-c1nonc1NC(C)=O	-	-	0	-	0	0
CC(C)=CCC/C(C)=C/CCC(C)NCCN1CCNCC1 (configuration not stated)	13.1µM	-	-	?	-	0
COc1ccc2c(c1)c(=O)c(C(=O)c1ccc(F)cc1)cn2CC(=O)Nc1ccc2c(c1)OCCO2	-	-	?	-	0	0
O=C(Nc1ccc2c(c1)CCCN2C(=O)c1cccs1)c1c(F)cccc1Cl	0	?	-79	0	-	-
O=C(O)c1ccccc1Nc1ccccc1C(=O)O	0	0	0	0	0	0
Cc1ccc(CNC(=O)CN2C(=O)CCc3cc(S(=O)(=O)N4CCCCC4)ccc32)cc1	-	-	0	-	0	-
O=C(CCn1c(=O)c2ccccc2n(Cc2ccccc2)c1=O)NC1CCN(Cc2ccccc2)CC1	?	?	0	8.28µM	-	-
Cc1ccc(S(=O)(=O)N2CCOCC2)cc1NC(=O)C1=NN(c2ccccc2)C(=O)CC1	?	0	0	?	-	-
Cn1nnnc1SCc1nnc(-c2ccccc2Br)o1	0	0	0	0	0	?
Cc1noc(C)c1COc1cccc(C(=O)Nc2ccccc2N2CCOCC2)c1	?	?	0	13µM	0	0
COc1ccc(N2C(=O)CC(c3ccc(OC(C)C)cc3)C2=O)cc1 (configuration not stated)	-	0	0	7.4µM	-	-
Cc1c(-c2nnc(SCC(=O)Nc3ccc(Cl)cc3)o2)nnn1-c1ccc(F)cc1	-	-	0	-	0	-
O=C(Cn1ncc2c3ccccc3n(Cc3ccccc3)c2c1=O)N1CCN(c2ccccn2)CC1	?	0	-	0	-	-
O=C(CCSCCc1ccccn1)Nc1ccccn1	?	0	0	0	0	0
CCC(=NCc1ccco1)c1c(O)n(-c2ccccc2)c(=O)[nH]c1=O	0	0	0	0	?	0
O=C(c1ccccc1)N1CCCc2ccccc21	0	0	0	0	0	0
CCCSC1=NC2(CCN(C(=O)NC3CCCCC3)CC2)N=C1c1ccc(C)cc1	-	-	0	-	0	-
O=C(CCCC(=O)N(c1ccc2c(c1)OCCO2)C(C(=O)NC1CCCCC1)c1ccc(Cl)cc1)Nc1ccccn1 (configuration not stated)	?	0	-68.7	?	?	?
CCOC(=O)[C@H]1[C@H]2COc3ccc(OC)cc3[C@@H]2N2C(=O)c3ccccc3NC(=O)[C@@]12C	?	?	-80	?	-	-
CC(=O)OCC(=O)C1(O)CCC2C3CCC4=CC(=O)CCC4(C)C3(F)C(O)CC21C (configuration not stated)	-	0	0	-	0	?
COc1ccccc1S(=O)(=O)N(C)C[C@H]1Oc2ncc(Br)cc2C(=O)N([C@H](C)CO)C[C@H]1C	-	-	0	-	-	-
SMILES	Pf growth 48h	HCV inh	HCMV antiviral	Pf growth 96h	Lassa entry inh	MARV entry inh
Cc1ccc(S(=O)(=O)N2C3CCCCC3O[C@H]2CC(=O)OCc2ccccc2)cc1 (some centres not stated)	-	-	0	-	-	-
CCOc1ccc(C(=O)NCC2CCN(CC3CCCCC3)CC2)cc1	0	0	0	5.9µM	0	0
CCOc1ccc(Cc2c(C)[nH]c3ccc(C(=O)O)cc3c2=S)cc1	0	0	-79	0	?	0
CCc1ccccc1NC(=O)C1COc2ccccc2C1 (configuration not stated)	-	-	0	-	0	-
CCOC(=O)c1c(NC(=O)C(C)Sc2cccc[n+]2[O-])sc2c1CCN(Cc1ccccc1)C2 (configuration not stated)	9.3µM	0	?	5.2µM	?	?
CCCN1CCC(N2CCN(c3cccc(C(F)(F)F)c3)CC2)CC1	?	11µM	0	0	?	?
Cc1ccc(-c2noc(CCC(=O)NCCCN3CCN(c4ccc(F)cc4)CC3)n2)cc1	?	?	0	0	0	0
Cc1cccc(-c2nc(CN3CCCC(C(=O)NC4CCCC4)C3)c(C)o2)c1 (configuration not stated)	?	?	0	0	0	14.6µM
CCN(CC(=O)Nc1ccc2c(c1)OCCO2)C(=O)COc1ccc(C(C)=O)cc1	-	-	0	-	-	-
Fc1cccc(/C=N/Nc2ccc3ccccc3n2)c1	0	0	0	0	?	6.31µM
CCOC(=O)c1cc(-c2ccc(F)cc2)n(CCC(=O)NC2CCN(Cc3ccccc3)CC2)c1C	?	3.98µM	0	?	?	?
N/C(CCS(=O)(=O)c1ccc(Cl)cc1)=N\OC(=O)c1ccccc1C(F)(F)F	3.7µM	?	0	9.28µM	22.4µM	?
COC(=O)c1cc(NC(=O)CN(c2cccc(OC)c2)S(=O)(=O)c2ccccc2)ccc1Cl	0	?	?	0	10µM	16µM
CN(Cc1ccc(Cl)cc1Cl)C(=O)Cc1ccc(S(=O)(=O)N2CCOCC2)s1	-	-	0	-	-	-
O=C(NCc1ccccc1)C1CCCN(c2ncnc3c2nc2n3CCCCC2)C1 (configuration not stated)	?	?	?	0	?	?
COC(=O)COc1cc(OCC(=O)OC)c2c(-c3ccccc3)cc(=O)oc2c1	0	0	0	0	-	-
CC1(C)Cc2cccc(OCC(=O)N3CCN(c4cccc(Cl)c4)CC3)c2O1	4.65µM	?	0	?	?	?
CN1Cc2cc(C(=O)c3cc(Cl)cc(CSc4ncccn4)c3O)cnc2NC1=O	0	-	-	9.3µM	-	0
CC(=O)N1CCN(Cc2nc3scc(-c4ccccc4)c3c(=O)[nH]2)CC1	?	0	0	13.1µM	0	0
COc1ccc(S(=O)(=O)N2CCOCC2)cc1NC(=O)c1ccc(SC)cc1OC	-	-	0	-	-	-
COc1ccc(S(=O)(=O)N2CCC(C(=O)NC(c3nc4ccccc4[nH]3)C(C)C)CC2)cc1 (configuration not stated)	10.4µM	0	0	?	-	-
CCOc1ccc(S(=O)(=O)NCc2ccc3c(c2)OCO3)cc1	?	0	0	?	-	-
CC(C)=CCC/C(C)=C/CO/N=C1\C[C@@H](O)[C@@H](O)[C@@H]2[C@@H]3C(=O)N(C[C@@H]4CCCO4)C(=O)[C@@H]3CC[C@H]12	-	-	-	-	-	0
CC(=O)O[C@@]12CO[C@@H]1C[C@H](OC1OCC(O)C(O)C1O)[C@@]1(C)C(=O)[C@H](O)C3=C(C)[C@@H](OC(=O)[C@H](O)[C@@H](NC(=O)c4ccccc4)c4ccccc4)C[C@@](O)([C@@H](OC(=O)c4ccccc4)C12)C3(C)C (some centres not stated)	?	0	0	0.037µM	-	-
O=C(CCS(=O)(=O)c1cccc2nsnc12)Nc1ccc(F)cc1	-	-	0	-	0	0
SMILES	Pf growth 48h	HCV inh	HCMV antiviral	Pf growth 96h	Lassa entry inh	MARV entry inh
CC(=O)N1C=Cc2c(c(C)c3c([nH]c4ccccc43)c2C)C1	1.9µM	-	-	0	-	-
Cc1ccc(N(C(=O)CNC(=O)c2ccco2)C(C(=O)NC2CCCC2)c2ccncc2)cc1F (configuration not stated)	0	0	0	0	0	0
CCC(=O)N/C(N)=N/c1nc(C)c2cc(OC)ccc2n1	3.3µM	?	0	0	0	?
CCC1CN2CCc3cc(OC)c(OC)cc3C2CC1CC1c2cc(OC)c(OC)cc2CCN1C(=O)C(Cc1c[nH]c2ccccc12)NC(=O)OC(C)(C)C (configuration not stated)	-	11.2µM	?	-	?	?
COc1ccc(S(=O)(=O)c2cc(NS(=O)(=O)c3ccc(Cl)cc3)c(C)c(C)c2O)cc1	-	-	0	-	0	0
Cc1ccc(-n2c(C)nc3c(cnn3-c3ccccc3Cl)c2=O)cc1C	-	0	0	3.7µM	0	0
